In PubChem BioAssay (NCI):
Compounds without any hit were thinned out: in the full panel of roughly 79,000, 15% have a hit. A number with no mark means an inactive call. Activity calls are given as the source filed them. Cut-off read from the data, not from the text of the source: active = growth inhibition above about 70%; inactive = the rest.

Tests used:
[1] = NCI Yeast Anticancer Drug Screen. Data for the rad50 strain (AID 155);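 note: 0% = growth of vehicle-only cultures of the same strain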; details: S. cerevisiae rad50 strain growth inhibition; at 50.0 µM; active compounds read high
Method in brief: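 A DNA repair-deficient yeast mutant serves as the test organism; compound-induced growth inhibition is calculated against vehicle-treated cells.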

[2] = NCI Yeast Anticancer Drug Screen. Data for the mec2-1 strain (AID 157); details: S. cerevisiae mec2-1 strain, at 50.0 µM, active compounds read high
Method in brief: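 Growth inhibition is read against vehicle-treated controls after compound exposure of the mec2-1 yeast strain, which is defective in DNA damage repair or cell cycle control.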

[3] = NCI Yeast Anticancer Drug Screen. Data for the sgs1 mgt1 strain (AID 161);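 note: 0% = growth of cultures given vehicle only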; details: S. cerevisiae sgs1 mgt1 strain, at 50.0 µM, active compounds read high
Method in brief: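 Percent growth inhibition was derived by comparing compound-exposed mutant yeast with vehicle-exposed cultures. The strain carries alterations in DNA damage repair.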

[4] = NCI Yeast Anticancer Drug Screen. Data for the cln2 rad14 strain (AID 165);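 note: 0% = growth equal to vehicle treated cultures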; details: S. cerevisiae cln2 rad14 strain, at 50.0 µM, active compounds read high
Method in brief: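 Growth inhibition, relative to vehicle-treated controls, is the read-out. The test organism is a yeast strain with defined genetic alterations, cln2 rad14.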

[5] = NCI Yeast Anticancer Drug Screen. Data for the bub3 strain (AID 167); details: S. cerevisiae bub3 mutant strain, at 50.0 µM, active compounds read high
Method in brief: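 Inhibition values come from growth of compound-treated mutant yeast normalised to vehicle-treated controls.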

[6] = NCI Yeast Anticancer Drug Screen. Data for the mlh1 rad18 strain (AID 175); details: S. cerevisiae mlh1 rad18 strain growth inhibition; at 50.0 µM; active compounds read high
Method in brief: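 Cells of a genetically altered yeast strain, deficient in DNA damage repair, were treated with compound. Their growth was then compared with that of vehicle-treated cultures to give inhibition.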

Compound: COc1ccc2cc(CC(=O)c3ccccc3)ccc2c1
- growth inhibition [1]: -24.2%
- growth inhibition [2]: -6.95%
- growth inhibition [3]: -11.2%
- growth inhibition [4]: -37.8%
- growth inhibition [5]: -17.1%
- growth inhibition [6]: -3.5%

Compound: Cc1ccc2c(c1)C(c1ccccc1)(c1ccccc1)N(c1ccccc1)S2(=O)=O
- growth inhibition [1]: 51.2%
- growth inhibition [2]: 34.2%
- growth inhibition [3]: 64.7%
- growth inhibition [4]: 25.2%
- growth inhibition [5]: 20.5%
- growth inhibition [6]: 58.6%

Compound: CC1CCc2c(ccc3ccccc23)C1 (stereo unspecified)
- growth inhibition [1]: -0.25%
- growth inhibition [2]: -16.4%
- growth inhibition [3]: -3.55%
- growth inhibition [4]: -4.55%
- growth inhibition [5]: -16.8%
- growth inhibition [6]: -2.05%

Compound: CC(C)(C)CC(C)(C)NCc1ccccc1
- growth inhibition [1]: 22.9%
- growth inhibition [2]: -5.55%
- growth inhibition [3]: 2.5%
- growth inhibition [4]: 0.2%
- growth inhibition [5]: 2.5%
- growth inhibition [6]: 18.3%

Compound: CC(O)C(N=Cc1ccccc1[O-])C(=O)[O-].CC(O)C(N=Cc1ccccc1[O-])C(=O)[O-].[Co+2] (stereo unspecified)
- growth inhibition [1]: -7%
- growth inhibition [2]: -2.05%
- growth inhibition [3]: -16.6%
- growth inhibition [4]: 4.4%
- growth inhibition [5]: 7.65%
- growth inhibition [6]: -25.9%

Compound: N#CCCCCCCCCC(=O)O
- growth inhibition [1]: -14.6%
- growth inhibition [2]: -14.4%
- growth inhibition [3]: 6.9%
- growth inhibition [4]: -18.4%
- growth inhibition [5]: -39.5%
- growth inhibition [6]: -11.5%

Compound: Oc1ccc2ccccc2c1
- growth inhibition [1]: -10.3%
- growth inhibition [2]: -27.8%
- growth inhibition [3]: -14.8%
- growth inhibition [4]: -21.4%
- growth inhibition [5]: -16.4%
- growth inhibition [6]: 20.9%

Compound: CC(=O)Nc1ccc(S(=O)(=O)N/N=c2/sc3ccccc3n2C)cc1
- growth inhibition [1]: -11.3%
- growth inhibition [2]: -12.4%
- growth inhibition [3]: 16%
- growth inhibition [4]: 20.5%
- growth inhibition [5]: 13.8%
- growth inhibition [6]: -4%

Compound: C/C(=N/NC(=O)NN)c1cccc(O)c1
- growth inhibition [1]: 3.1%
- growth inhibition [2]: -11.8%
- growth inhibition [3]: -16.6%
- growth inhibition [4]: 2.15%
- growth inhibition [5]: -4.5%
- growth inhibition [6]: -19.2%

Compound: COCC(OC)C(Cl)C(=O)Nc1ccc(Br)cc1 (stereo unspecified)
- growth inhibition [1]: 14.6%
- growth inhibition [2]: 31.1%
- growth inhibition [3]: 15.2%
- growth inhibition [4]: -14.4%
- growth inhibition [5]: 28.9%
- growth inhibition [6]: 10.8%

Compound: CC(C)(C)C(=O)CN
- growth inhibition [1]: -19.4%
- growth inhibition [2]: -10.1%
- growth inhibition [3]: -9.55%
- growth inhibition [4]: -71%
- growth inhibition [5]: 11%
- growth inhibition [6]: -2.65%

Compound: COc1ccc(/C=C\c2cccc(Cl)c2)cc1
- growth inhibition [1]: 21.6%
- growth inhibition [2]: -25.1%
- growth inhibition [3]: 3.3%
- growth inhibition [4]: -8.95%
- growth inhibition [5]: -13.3%
- growth inhibition [6]: 6.4%

Compound: O=C(O)C(Br)C(Br)C(=O)Nc1ccc(F)cc1 (stereo unspecified)
- growth inhibition [1]: 99.7% (active)
- growth inhibition [2]: 99.7% (active)
- growth inhibition [3]: 99.7% (active)
- growth inhibition [4]: 98.3% (active)
- growth inhibition [5]: 99.7% (active)
- growth inhibition [6]: 99.3% (active)

Compound: BrC1CCC(Br)C(Br)CCC1Br (stereo unspecified)
- growth inhibition [1]: 46.5%
- growth inhibition [2]: 54.9%
- growth inhibition [3]: 55.1%
- growth inhibition [4]: 31.8%
- growth inhibition [5]: 60%
- growth inhibition [6]: 70.4% (active)

Compound: COC(=O)/C=C/c1cc(OC)c2c(c1)C(C(=O)OC)C(c1ccc(O)c(OC)c1)O2 (stereo unspecified)
- growth inhibition [1]: -2.75%
- growth inhibition [2]: 7.6%
- growth inhibition [3]: -38.4%
- growth inhibition [4]: -17.6%
- growth inhibition [5]: -23.8%
- growth inhibition [6]: -8.95%

Compound: CP1(=O)CC(=O)CCCCC(=O)C1
- growth inhibition [1]: 2.25%
- growth inhibition [2]: -1.6%
- growth inhibition [3]: -1.2%
- growth inhibition [4]: -25.8%
- growth inhibition [5]: 42.7%
- growth inhibition [6]: 19.6%

Compound: C=C(C)C(=O)OCCn1c(=O)c2c(ncn2C)n(C)c1=O
- growth inhibition [1]: -7.25%
- growth inhibition [2]: -18.8%
- growth inhibition [3]: -12.8%
- growth inhibition [4]: -3.1%
- growth inhibition [5]: -14.5%
- growth inhibition [6]: 5.55%

Compound: CCC(C)C(NS(=O)(=O)Cc1ccccc1)C(=O)O (stereo unspecified)
- growth inhibition [1]: -3.85%
- growth inhibition [2]: 16.4%
- growth inhibition [3]: 3.05%
- growth inhibition [4]: 10.9%
- growth inhibition [5]: -10.3%
- growth inhibition [6]: 6.8%

Compound: C[C@@H](O)[C@H](NSc1ccccc1[N+](=O)[O-])C(=O)NCCc1nc(-c2nc(C(=O)NCCCBr)cs2)cs1
- growth inhibition [1]: -0.8%
- growth inhibition [2]: 2.35%
- growth inhibition [3]: -2.1%
- growth inhibition [4]: -21.5%
- growth inhibition [5]: 1.55%
- growth inhibition [6]: 13%

Compound: CCSc1nc(COC(=O)NC)c(COC(=O)NC)n1C
- growth inhibition [1]: 4.9%
- growth inhibition [2]: -4.25%
- growth inhibition [3]: 8.25%
- growth inhibition [4]: -4.15%
- growth inhibition [5]: 10.7%
- growth inhibition [6]: 3.65%

Compound: COC(=O)C(Cc1ccccc1)NP(=O)(O)OCC1OC(n2cc(I)c(=O)[nH]c2=O)CC1O (stereo unspecified)
- growth inhibition [1]: -11.8%
- growth inhibition [2]: -2.65%
- growth inhibition [3]: -15.2%
- growth inhibition [4]: -10.5%
- growth inhibition [5]: -10.1%
- growth inhibition [6]: 0.85%
